Results filed as inconclusive are left out. Activity calls are given as the source filed them. Rule for the calls: active = hit-call score of the fitted dose curve at least 0.9, where 1 is the maximum; inconclusive = response in the unintended direction; inactive = score below 0.9.

The assay concerns zebrafish Peroxisome Proliferator-activated Receptor alpha (PPARa), gene 563298. Briefly: ATG_zfPPARa_EcoTox2: Attagene TRANS-FACTORIAL EcoTox-2 HepG2 Assay for zebrafish Peroxisome Proliferator-activated Receptor alpha (PPARa). On the procedure: ATG_EcoTox2 is a cell-based, multiplexed assay created by modifying the existing Attagene TRANS-FACTORIAL system to include a panel of nuclear receptors from some or all the following species: human (Homo sapiens), african clawed frog (Xenopus laevis), rainbow trout (Oncorhynchus mykiss), japanese medaka (Oryzias latipes), and zebrafish (Danio rerio). The ECOTOX2-FACTORIAL format uses HepG2, a human liver cell line, with measurements taken at 24 hours after chemical dosing in a 24-well plate. ATG_zfPPARa_EcoTox2 is one of 29 assay components calculated in the ATG_EcoTox2 assay. It is designed to make measurements of mRNA induction, a form of inducible reporter, as detected with fluorescence intensity signals by Reverse transcription polymerase chain reaction (RT-PCR) and Capillary electrophoresis technology.The assay endpoint ATG_zfPPARa_EcoTox2 was analyzed in the positive analysis fitting direction relative to DMSO as the negative control and baseline of activity. Using a type of inducible reporter, measures of mRNA for gain-of-signal activity can be used to understand the reporter gene at the transcription factor-level as they relate to the gene PPARa. Furthermore, this assay endpoint can be referred to as a primary readout, because this assay has produced multiple assay endpoints where this one serves a reporter gene function. To generalize the intended target to other relatable targets, this assay endpoint is annotated to the nuclear receptor intended target family, where the subfamily is non-steroidal.
Human liver HepG2 cells are transiently transfected with multiple reporter transcription units (MRTUs) in 6-well plates using FuGene 6 reagent (Roche; 3 ml FuGene/1 mg DNA). The MRTU constructs are regulated by a cis-regulating element (promoter). Each RTU expresses a GAL4-UAS that regulates the transcription of a nearby target reporter gene sequence. A major difference between the CIS and TRANS system is that in CIS activities of endogenous TFs are measured, whereas the TRANS assay evaluates changes in activities of exogenous, chimeric NR-Gal4 proteins. […] At the end of 24 hour incubation, total RNA was isolated using TriZol reagent (Invitrogen). The isolated RNA is then reverse-transcribed using oligo(dT) primer and Mo-MLV reverse transcriptase (Invitrogen) with DNAse I (Ambion) treatment for 30 min. The one-tenth of the produced cDNA was amplified by PCR using Taq DNA polymerase (Invitrogen) and two reporter sequence-specific primers. The PCR products were fluorescently labeled by primer extension with 6-arboxyfluorescein (6-FAM) 5'-labeled reporter sequence-specific primer (2 min at 95 C, 20 s at 68 C and 10 min at 72 C) and these products were digested with 5U of HpaI (New England Biolabs) for 2h at 37 C. The fragments were purified using Qiaquick PCR columns (Qiagen), analyzed on an ABI 3130xL genetic analyzer (Applied Biosystems) with peak positions identified by using a set of X-rhodamine (ROX)-labeled MapMarker1000 molecular weight standards (BioVentures). The raw capillary electrophoresis data was processed using Attagraph software (Attagene).
On to `CC(C)(Oc1ccc(CCNC(=O)c2ccc(Cl)cc2)cc1)C(=O)O`, for which the AC50 was 21.6 µM (active).

Turning to `Cc1nc(-c2ccc(C(F)(F)F)cc2)sc1C(=O)NCc1ccc(OC(C)(C)C(=O)O)cc1`, the AC50 is 0.0769 µM (active).

For the compound `CC(C)(Oc1ccc(Cl)cc1)C(=O)O`, the result was inactive.

Consider `Cc1c(C)c2c(c(C)c1O)CCC(C)(COc1ccc(CC3SC(=O)NC3=O)cc1)O2` (configuration not stated), for which the compound was called inactive.

Consider `Cc1cccc(Nc2cc(Cl)nc(SCC(=O)O)n2)c1C`, for which the AC50 is 8.62 µM (active).

For the compound `CC(C)(Oc1ccc(C2CC2(Cl)Cl)cc1)C(=O)O` (configuration not stated), the AC50 is 71.9 µM (active).

For `C[C@@H]1C[C@H]2[C@@H]3CCC4=CC(=O)C=C[C@]4(C)[C@@]3(F)[C@@H](O)C[C@]2(C)[C@@]1(O)C(=O)COP(=O)(O)O`, the result was inactive.

With `CC(C)OC(=O)C(C)(C)Oc1ccc(C(=O)c2ccc(Cl)cc2)cc1`, the compound was classed as inactive.

For `Cc1ccc(C)c(OCCCC(C)(C)C(=O)O)c1`, the AC50 is 73.6 µM (active).

In the case of `CN(CCOc1ccc(CC2SC(=O)NC2=O)cc1)c1ccccn1` (configuration not stated), the compound was called inactive.

Take `C=C(c1ccc(C(=O)O)cc1)c1cc2c(cc1C)C(C)(C)CCC2(C)C`: the compound was called inactive.

In the case of `CC(c1cc2ccccc2s1)N(O)C(N)=O` (configuration not stated), the outcome was inactive.

A word on the AC50: it is the midpoint of the concentration-response curve, whichever way the signal moves.
